Screening data from PubChem.
LMNA splice mod – changes lamin A minigene splicing in HeLa cells. HeLa LMNA splicing GFP/RFP minigene ratio, 48 h. Potency, µM (highest dose often 46.1 µM), for the others: at the top dose ratio change, negative = inhibition, actives largely listed as inhibitors. 0.01% of 200,000 active. AID 1487; active = well fitted inhibition curve with a large enough effect in the signal ratio, with a control signal flat, not every such curve was filed as active; inconclusive = small, poorly fitted or top-dose-only effect, or effect the other way, or a change in a side signal; the % refers to the signal ratio; also: % is scaled to controls: 0 for no effect and ±100 for the full control effect
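S3 HeLa stable clones carrying a lamin A-EGFP splicing minigene plus DsRed2 were seeded at 600 cells/well in Opti-MEM with 2% FBS, pin-dosed and incubated 48 h at 37°C. Acumen cytometry (488 nm) gave the GFP/RFP total-intensity ratio.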
HTT aggregate – mutant huntingtin aggregation inhibition. AID 1688. 1.1% of 220,000 active. Potency, µM (doses to about 46.1 µM), without a hit: at the top dose activity change, negative = inhibition, usual class: inhibitors. PC12 HttQ103-GFP aggregates, Acumen cytometry, 40 h; active = well fitted curve in the direction sought with a large enough effect; inconclusive = small, poorly fitted or top-dose-only effect, or another doubt; inactive = no such curve, though single readings can be large; an effect the other way counts as inactive or inconclusive; also: % is scaled to controls: 0 for no effect and ±100 for the full control effect; nearly all actives have a fitted effect of over 60% in size
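PC12/HTTQ103-GFP, ecdysone-inducible; teb 100 nM; cpd qHTS titration; GFP aggregates read on laser cytometer, Ex 488/Em 500-530 nm.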
HPGD block – HPGD (human) dehydrogenase inhibition; purified HPGD, NADH fluorescence kinetic, PGE2 substrate; Potency, µM, for inactives: at the top dose activity change, negative = inhibition, actives largely listed as inhibitors; 4.3% of 150,000 active; AID 894; also: % is scaled to controls: 0 for no effect and ±100 for the full control effect
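NADH formation kinetics: reaction with 30 uM PGE2 and 1 mM NAD+ (final), 20 nM enzyme, Tris-HCl pH 8 with Tween 20, after 15 min compound preincubation at room temperature. Fluorescence change, last versus first of five reads.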
ALDH1A1 block – inhibitors of human aldehyde dehydrogenase 1A1; Purified ALDH1A1, NADH fluorescence, propionaldehyde substrate; Potency, µM (series often up to 75.3 µM), inactives show top-dose activity, negative = inhibition, actives largely listed as inhibitors; 7.3% of 220,000 active;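 also: plate controls were no enzyme wells and a reference inhibitor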
Target sequence (P00352 whole entry, looked up): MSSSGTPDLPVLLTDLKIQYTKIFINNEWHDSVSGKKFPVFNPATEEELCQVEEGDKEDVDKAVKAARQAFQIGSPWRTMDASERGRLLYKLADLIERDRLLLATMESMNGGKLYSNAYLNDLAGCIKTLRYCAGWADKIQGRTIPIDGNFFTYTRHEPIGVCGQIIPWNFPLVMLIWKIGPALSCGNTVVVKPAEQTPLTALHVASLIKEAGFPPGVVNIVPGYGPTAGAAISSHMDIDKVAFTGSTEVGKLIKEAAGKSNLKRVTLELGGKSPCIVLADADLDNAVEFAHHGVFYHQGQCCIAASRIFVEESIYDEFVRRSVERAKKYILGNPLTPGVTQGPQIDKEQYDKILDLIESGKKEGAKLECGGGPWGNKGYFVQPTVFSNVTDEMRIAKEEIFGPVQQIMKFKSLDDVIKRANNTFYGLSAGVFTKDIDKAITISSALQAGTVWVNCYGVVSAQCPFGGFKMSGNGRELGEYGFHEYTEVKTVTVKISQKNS
HTT ATP protect – cytoprotection in Huntington HTT-Q103 PC12 cell model; AID 1471; PC12 HTT-Q103 induced, cytoprotection, ATP luminescence, 40 h; Potency, µM (highest dose often 56.4 µM), for the others: cytoprotection (ATP increase), usual class: activators; 0.14% of 230,000 active; active = well fitted curve in the direction sought with a large enough effect; inconclusive = small, poorly fitted or top-dose-only effect, or another doubt; inactive = no such curve, though single readings can be large; an effect the other way counts as inactive or inconclusive; also: % of control where 0% means no effect; nearly all actives have a fitted effect of over 45% in size
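Cells were plated at 1500 per well in phenol red-free DMEM with 5% equine and 5% calf serum. Tebufenozide (100 nM final) and compounds were added, then ATPlite reagent, and luminescence was read.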
KDM4E inh – JMJD2E (human) inhibition; AID 2147; 1.6% of 230,000 active; Potency, µM (doses to about 57.1 µM), without a hit: top-dose activity change, negative = inhibition, hits mostly inhibitors; JMJD2E catalytic domain, FDH-coupled NADH fluorescence (FDH is formaldehyde dehydrogenase); B2RXH2;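 also: 0% = wells with enzyme and -100% = buffer wells without enzyme; nearly all actives have a fitted effect of over 50% in size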
Starred values were filed as active, the others as inactive; u = inconclusive; x = not tested or not shown; ! = not active in a repeat; [ ] = remark or other dose. An excerpt weighted towards active compounds, which were near 9.2% of everything screened. Unless noted, calls follow the shape of the dose curve; as a rule, active = well fitted inhibition curve with a large enough effect (not every such curve was filed as active); inconclusive = small, poorly fitted or top-dose-only effect, or another doubt; inactive = no such curve, though single readings can be large or run the other way. Potency is read from the fitted curve at half-maximal effect.

SMILES	LMNA splice mod	HTT aggregate	HPGD block	ALDH1A1 block	HTT ATP protect	KDM4E inh
COc1cccc(CNC(=O)CSC2=Nc3ccccc3C3=NC(C)C(=O)N23)c1OC (stereo not drawn)	1%[46 µM]	x	x	x	x	x
NC(=O)C1CCN(C(=O)c2ccc3c(c2)N(Cc2cccc(Cl)c2)C(=O)c2ccccc2S3(=O)=O)CC1	-20%[46 µM]	x	x	x	x	x
COc1ncc2nc(-c3ccc(Cl)cc3)c(=O)n(C[C@H]3CCCO3)c2n1	x	x	u	u	1%	x
Cn1cc(C(=O)CCl)c2ccccc21	u	-11%[9.22 µM]	x	0.063µM*	-2%[10 µM]	-10%
O=S(=O)(Cc1ccccc1)c1nnnn1C1CCCCC1	x	x	-1%	12%	-4%	-1%
Oc1cccc(Nc2cc(-c3ccccc3)ncn2)c1	2%[46 µM]	x	x	x	x	x
N/C(=N\OC(=O)c1ccco1)c1ccccc1	-13%	-28%	-29%	4%	-10%[10 µM]	7%
CS(=O)(=O)c1ccc(C2=C(c3ccccc3)C(=O)OC2)cc1	-11%	16%	15%	2.8µM*	u	5%
O=C(O)c1cc(S(=O)(=O)NCc2ccco2)c(Cl)cc1Cl	0%	5%	-18%	20µM*	2%	4%
O=C(CCSc1ccccc1)NCCSCc1ccco1	-15%	10%	x	11µM*	26%[10 µM]	-2%
CN(C)c1ccc(/C=N/n2c(COc3ccccc3)n[nH]c2=S)cc1	-12%	-4%	13µM*	25µM*	-3%[0.074 µM]	u
CC1CCN(C(=O)CSc2ccc(-c3ccc(F)cc3)nn2)CC1	u	-13%	10µM*	-2%	-5%	-2%
CCOc1cccc(C(=O)NC(=S)Nc2ccc(Cl)cc2C(=O)O)c1	x	-16%	x	u	15%	u
CC(=O)Nc1sc2c(c1CN1CCN(c3ccccn3)CC1)CCCC2	u	11%[9.22 µM]	-16%	22µM*	u	-1%
Cn1c(=O)c(Nc2ccc(O)cc2)c2c3c(cccc31)C(=O)c1ccccc1-2	-17%	1%	25µM*	-2%	-18%[10 µM]	-5%
CSc1cccc(NS(=O)(=O)c2ccccc2)c1	-12%	9%	25µM*	-2%	1%[1.9 µM]	11%
Cc1ccnc(Sc2ccc([N+](=O)[O-])cc2[N+](=O)[O-])n1	u	u	-12%	u	-111%	6%
CCNc1ncc2nc(-c3ccccc3)c(=O)n(CCOC)c2n1	-10%	x	x	u	-4%	x
Nc1ccccc1C(=O)NNC1=C(C(=O)C(F)(F)F)CCC1	x	-26%[9.22 µM]	x	x	7%[10 µM]	u
C=CCOc1ccc(C2NC(=S)NC3=C2CCc2ccccc23)cc1 (stereo not drawn)	x	12%[9.22 µM]	x	1µM*	17%[10 µM]	-14%
CCN1CCN(C2=NC(=O)/C(=C/c3ccc(C)o3)S2)CC1	0%	18%	-19%	20µM*	-21%	u
COC(=O)CCC(=O)OC1(C)C(=O)C=C2C=C(C3CC3)N(Cc3ccc4c(c3)OCO4)C=C2C1=O (stereo not drawn)	-8%[9.22 µM]	-18%[9.22 µM]	-8%	4%[13.5 µM]	-20%[10 µM]	16µM*!
CNNC(=S)Nc1cccc(C(F)(F)F)c1	x	-3%[9.22 µM]	x	-1%	17%[10 µM]	5%
Cc1c(CBr)[n+](=O)c2c(n1[O-])C(Br)CCC2Br (stereo not drawn)	x	20%[9.22 µM]	x	x	-10%[10 µM]	28µM*
Cc1nc(N)sc1-c1csc(NCc2ccccc2)n1	u	1%	18µM*	2.2µM*	-33%	u
O=C(Nc1ccccc1)N(Cc1cccs1)c1ccc(Cl)cc1	-4%[46 µM]	x	x	x	x	x
